High-throughput results from PubChem BioAssay.
PNC inhibitor: perinucleolar compartment assembly inhibition; 140,000 tested, 3.1% active; PC3M PTB-GFP, PNC prevalence imaging, 16 h; hits give low values; activity change (PNC), negative = inhibition, % at 10 µM;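 active means readout at or below -70, meaning at least 70% loss of cells showing the perinucleolar compartment, a nuclear body marking cancer cells; inconclusive means readout between -30 and a set limit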;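 further: plate controls were DMSO wells for no effect and camptothecin positive control wells for full effect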
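Read-out is percentage of cells bearing a perinucleolar compartment, from automated 20x imaging of fixed, Hoechst-stained PC3M PTB-GFP cells. Cells were seeded 4 h, then exposed 16 h to compound (23 nl of library stock) in duplicate plates.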
HPGD inh: HPGD (human) dehydrogenase inhibition | purified HPGD, NADH fluorescence kinetic, PGE2 substrate | Potency, µM, for the others: at the top dose activity change, negative = inhibition, most hits filed as inhibitors | 150,000 tested, 4.3% active | AID 894; active means well fitted inhibition curve with a large enough effect, not every such curve was filed as active; inconclusive means small, poorly fitted or top-dose-only effect, or another doubt; inactive means no such curve, though single readings can be large or run the other way; further: potency means the concentration at half of the fitted maximal effect
Target sequence (P15428 whole entry, looked up): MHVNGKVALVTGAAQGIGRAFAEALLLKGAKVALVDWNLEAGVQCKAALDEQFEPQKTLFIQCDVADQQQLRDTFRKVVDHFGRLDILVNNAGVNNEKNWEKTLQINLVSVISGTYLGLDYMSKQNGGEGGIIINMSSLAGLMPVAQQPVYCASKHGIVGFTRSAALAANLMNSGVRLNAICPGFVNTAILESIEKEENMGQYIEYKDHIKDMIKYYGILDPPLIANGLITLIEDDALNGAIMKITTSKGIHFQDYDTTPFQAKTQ
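NADH formation kinetics: reaction with 30 uM PGE2 and 1 mM NAD+ (final), 20 nM enzyme, Tris-HCl pH 8 with Tween 20, after 15 min compound preincubation at room temperature. Fluorescence change, last versus first of five reads.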
IMPase cell inh: membrane-permeable compound that blocks inositol monophosphatase. P97697. CHO-M1 cells, IP1 accumulation, HTRF TR-FRET ratio. inhibition (IP1 accumulation), % at 46.1 µM. 120,000 tested, under 10 active; active means well fitted curve in the direction sought with a large enough effect in the signal ratio, not every such curve was filed as active; inconclusive means small, poorly fitted or top-dose-only effect, or a change in a side signal; inactive means no such curve, though single readings can be large or run the other way; the % refers to the signal ratio;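 further: cells stimulated with carbachol in lithium chloride buffer; plate controls were DMSO basal wells for no effect and reference inhibitor wells for full effect; higher means more IMPase inhibition seen as more IP1 and lower FRET ratio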
Target sequence (P97697 whole entry, looked up): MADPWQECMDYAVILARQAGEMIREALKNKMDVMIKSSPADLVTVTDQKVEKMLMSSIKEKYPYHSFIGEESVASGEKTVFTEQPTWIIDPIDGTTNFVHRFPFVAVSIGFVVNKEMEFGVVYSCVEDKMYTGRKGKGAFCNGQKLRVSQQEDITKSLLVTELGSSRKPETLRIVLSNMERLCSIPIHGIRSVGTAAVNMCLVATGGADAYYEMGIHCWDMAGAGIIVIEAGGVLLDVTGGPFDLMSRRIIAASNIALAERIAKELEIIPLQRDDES
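Carbachol-driven Gq signalling in CHO-M1 cells (2000/well) generates IP1. Compounds that block IMPase raise IP1 and so reduce the FRET signal from Eu-anti-IP1 and d2-IP1 after a 10 min room-temperature lysis.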
ALOX15B inhib: blocks human 15-lipoxygenase 2 activity | Potency, µM (series often up to 57.1 µM), inactives show top-dose activity change, negative = inhibition, actives largely listed as inhibitors | O15296 | purified 15hLO-2, xylenol orange hydroperoxide absorbance | 110,000 tested, 0.56% active; further: potency means the concentration at half of the fitted maximal effect; nearly all actives have a fitted effect of over 60% in size
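Read-out: hydroperoxide product oxidises ferrous iron, measured as xylenol orange complex via the 573-to-405 nm absorbance ratio after 30 min. Reaction: 50 nM enzyme, 15 min compound preincubation, 45 uM arachidonic acid, 90 min RT, Hepes pH 7.5 with Triton X-100.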
IMPase Li cell: cell-permeable IMPase inhibitors with lithium potentiation | 210,000 tested, 0.35% active | CHO-M1 cells, IP1 TR-FRET (IP-One), carbachol + lithium | Potency, µM (doses to about 59.4 µM), for the others: top-dose activity, negative = IMPase inhibition, hits mostly inhibitors;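 further: IP1 builds up when IMPase is blocked and the TR-FRET signal falls; potency means the concentration at half of the fitted maximal effect; plate controls were basal vehicle for no effect and high inhibitor control for full effect; nearly all actives have a fitted effect of over 50% in size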
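Lithium-sensitised IP1 accumulation assay; M1-expressing CHO cells treated 30 min at 37C with compound. Competitive antibody detection by time-resolved FRET followed a 10 min room-temperature lysis step.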
12-hLO inh: inhibitors of human 12-lipoxygenase (ALOX12) | purified 12-hLO, xylenol orange hydroperoxide absorbance | Potency, µM (series often up to 57.1 µM), for the others: at the top dose activity change, negative = inhibition, hits mostly inhibitors | 150,000 tested, 0.12% active | P18054; further: potency means the concentration at half of the fitted maximal effect; nearly all actives have a fitted effect of over 55% in size
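Purified human 12hLO (150 nM), preincubated 15 min with compound, then 40 uM arachidonic acid for 30 min, room temperature, Hepes pH 7.0 with 0.01% Triton X-100. Hydroperoxide detected by ferrous iron/xylenol orange; 573/405 nm absorbance ratio gives reaction progress.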
Starred values were filed as active, the others as inactive; [ ] = remark or other dose. Only some compounds are listed: those with a hit (about 5.4% of all), similar ones and a draw of the others. Unless noted, the call rests on the fitted dose curve; in most records, active means well fitted curve in the direction sought with a large enough effect; inconclusive means small, poorly fitted or top-dose-only effect, or another doubt; inactive means no such curve, though single readings can be large; an effect the other way counts as inactive or inconclusive. Unless noted, on the % scale 0 is the no-effect control and ±100 the full control effect.

What do the screens show for `CCOC(=O)c1ccc2nc(C)cc(Nc3ccc(OC(C)C)cc3)c2c1`?
IMPase cell inh: 9

Results for Cc1ccc(F)cc1NC(=O)CSc1nc(-c2cccs2)cc(C(F)(F)F)n1 ?
IMPase cell inh: -2

Results for CCOC(=O)c1c(NC(=O)C2CCCO2)sc(C)c1C (centres undefined) ?
IMPase Li cell: 28%

How did O=C(NCCO)c1ccc(-n2c(=O)c(=O)[nH]c3ccccc32)cc1 do in these assays?
HPGD inh: -6%; 12-hLO inh: 0%

How did COC(=O)c1cc(Cl)c(NC(=O)/C=C/c2ccc(OC)cc2)cc1OC do in these assays?
PNC inhibitor: -113*; HPGD inh: inconclusive; IMPase Li cell: -2%; 12-hLO inh: 0%

Results for N[C@H](CO)Cc1cnc[nH]1 ?
HPGD inh: 2%; IMPase cell inh: -2; ALOX15B inhib: -6%; IMPase Li cell: 9%; 12-hLO inh: 0%

Results for Cc1cc(C)c2c(SCc3ccc(Cl)cc3Cl)nc(N)nc2n1 ?
HPGD inh: -5%; ALOX15B inhib: -2%[11.4 µM]; IMPase Li cell: 8%; 12-hLO inh: -9%[11.4 µM]

How did Cc1ccc2[nH]c3c(=S)nc[nH]c3c2c1 do in these assays?
PNC inhibitor: 8; HPGD inh: -27%; IMPase cell inh: inconclusive; IMPase Li cell: 13µM*; 12-hLO inh: 1%

What do the screens show for `CSc1nc(N)c2ncn([C@@H]3O[C@H](COP(=O)(O)OP(=O)(O)O)[C@H](O)[C@H]3O)c2n1`?
HPGD inh: -7%; IMPase Li cell: -2%

What do the screens show for `CCSc1nnc(NC(=O)c2cccc(S(=O)(=O)N(C)c3ccc(C)cc3)c2)s1`?
PNC inhibitor: 33; HPGD inh: -28%; IMPase cell inh: -1; IMPase Li cell: 0%; 12-hLO inh: 1%

How did COc1ccc(NC(=O)/C=C/c2ccccc2)c([N+](=O)[O-])c1 do in these assays?
PNC inhibitor: -82*; HPGD inh: -1%; IMPase Li cell: -6%; 12-hLO inh: -2%

Results for COc1ccc(-c2ccc(C(=O)O)c(=O)[nH]2)cc1 ?
IMPase Li cell: 3.2µM*

Results for C/C=C/c1ccc(OCCOc2ccc(C=O)cc2)c(OC)c1 ?
PNC inhibitor: -4; HPGD inh: 25µM*; IMPase Li cell: -8%; 12-hLO inh: -2%

How did O=c1cc(-c2ccccc2F)oc2ccccc12 do in these assays?
PNC inhibitor: 4; HPGD inh: 13µM*; IMPase cell inh: -1; IMPase Li cell: 4%; 12-hLO inh: 0%

Results for CC(C)(C)c1nnc2sc(SC/C(O)=C(\C#N)c3nc4ccccc4[nH]3)nn2c1=O ?
PNC inhibitor: -95*; HPGD inh: 20µM*; IMPase cell inh: -4; ALOX15B inhib: 14%; IMPase Li cell: 13µM*; 12-hLO inh: -5%

How did COc1ccc(N2CCN(C(=O)CSc3nnc4n3C(C)(C)Cc3ccccc3-4)CC2)cc1 do in these assays?
PNC inhibitor: -80*; HPGD inh: -14%; IMPase cell inh: -4; ALOX15B inhib: 7%; IMPase Li cell: -2%[38.3 µM]; 12-hLO inh: -2%

What do the screens show for `COc1ccc(C2=NCC(CSc3nnnn3C)S2)cc1` (centres undefined)?
PNC inhibitor: 5; HPGD inh: -18%; IMPase cell inh: 9; ALOX15B inhib: -4%; IMPase Li cell: -3%[38.3 µM]; 12-hLO inh: -5%

What do the screens show for `CN1CCN(C(=O)c2ccc3ccccc3c2)CC1`?
PNC inhibitor: 2; HPGD inh: 16µM*; IMPase cell inh: 2; ALOX15B inhib: 2%; IMPase Li cell: 15%[38.3 µM]; 12-hLO inh: -2%

What do the screens show for `CCn1c(CSc2nc(C)cc(C)n2)nnc1SCC(=O)Nc1cccc2ccccc12`?
PNC inhibitor: -107*; HPGD inh: 4%; IMPase cell inh: -3; ALOX15B inhib: -3%; IMPase Li cell: 24%[38.3 µM]; 12-hLO inh: -1%

What do the screens show for `CCCCC(=O)NC(=S)NNC(=O)CC`?
PNC inhibitor: -94*; HPGD inh: -12%; IMPase cell inh: 5; IMPase Li cell: 4%; 12-hLO inh: -3%

Results for CCN(C)c1ccc(/C=N\n2nnnc2N)cc1 ?
PNC inhibitor: 0; HPGD inh: -17%; IMPase cell inh: 5; ALOX15B inhib: 2%; IMPase Li cell: 31%[38.3 µM]; 12-hLO inh: 2%

How did CCSc1nnc(NC(=O)c2ccc(S(=O)(=O)N(C)C)cc2)s1 do in these assays?
IMPase Li cell: 0%

What do the screens show for `O=C(O)c1cccc(Cl)c1Cl`?
HPGD inh: -9%; ALOX15B inhib: -4%; IMPase Li cell: 13%; 12-hLO inh: 4%

Results for CCSc1nnc(NC(=O)CCc2ccc(OC)cc2)s1 ?
PNC inhibitor: 59; HPGD inh: -10%; IMPase Li cell: inconclusive; 12-hLO inh: 2%

What do the screens show for `CCOc1ccc(-c2cc(C(F)(F)F)c(C#N)c(SCC(=O)Nc3ccccc3)n2)cc1`?
IMPase cell inh: -25

How did Cc1ccc(C(=O)N2CC(C)OC(C)C2)c(Cl)c1 (centres undefined) do in these assays?
PNC inhibitor: 5; HPGD inh: 16µM*; IMPase cell inh: 0; ALOX15B inhib: 11%; IMPase Li cell: -6%[38.3 µM]; 12-hLO inh: 5%

What do the screens show for `COc1ccc(NC(=O)c2cc3c(=O)n(C)c4ccccc4c3n2C)cc1OC`?
PNC inhibitor: -5; HPGD inh: 0%; IMPase cell inh: 8; ALOX15B inhib: -2%; IMPase Li cell: 14%[38.3 µM]; 12-hLO inh: 4%

What do the screens show for `O=C1CC(C(=O)Nc2ccccc2)C2(CCCCC2)O1` (centres undefined)?
PNC inhibitor: 3; HPGD inh: -14%; IMPase cell inh: 1; ALOX15B inhib: 2%; IMPase Li cell: 28%[38.3 µM]; 12-hLO inh: -2%

Results for Cc1cccc2sc(NNC(=O)C3COc4ccccc4O3)nc12 (centres undefined) ?
PNC inhibitor: inconclusive; HPGD inh: 28µM*; IMPase Li cell: 9%; 12-hLO inh: -7%

Results for c1ccc(-c2nn3c(-c4ccco4)nnc3s2)nc1 ?
PNC inhibitor: 4; HPGD inh: -22%; IMPase cell inh: 6; ALOX15B inhib: -12%; IMPase Li cell: -16%[38.3 µM]; 12-hLO inh: -4%

How did CCCC(=O)Nc1nc2c(ncn2[C@@H]2O[C@H]3COP(=O)(O)O[C@@H]3[C@@H]2OC(=O)CCC)c(=O)[nH]1 do in these assays?
IMPase Li cell: 3%

What do the screens show for `O=C1C(c2ccccc2)SC(=Nc2ccccc2)N1S(=O)(=O)c1ccccc1` (centres undefined)?
PNC inhibitor: -26; HPGD inh: 14µM*; IMPase cell inh: -4; ALOX15B inhib: -16%; IMPase Li cell: 25%[38.3 µM]; 12-hLO inh: 12%
